According to PubChem BioAssay (Tox21):
Inconclusive results are not listed. The source made the active and inactive calls. The call rests on the fitted dose curve; in most records, active means well fitted cell-killing curve with a large enough effect in the repeat runs; inconclusive means weak or mixed curves, or effect the other way; inactive means flat fitted curve, though single readings scatter.

Experiment: qHTS RealTime-Glo MT Cell Viability Assay in HEK293 cells - 0 hour (AID 1224880); further: top concentration of the series differs between compounds; nearly all actives have a fitted effect of over 45% in size
Conditions: RealTime-Glo luminescence; series mostly up to 76.8 µM; activity change, negative = cytotoxicity: at the top concentration
Outline: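 Tox21 screen in HEK293 using RealTime-Glo MT chemistry, with cells and reagent co-dispensed. Luminescence proportional to viable cell number was captured at intervals during 40 h compound exposure at 37 C.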
On the % scale 0 is the no-effect control and ±100 the full control effect.

SMILES | activity change, negative = cytotoxicity
CN1CCCN=C1COC(=O)C(O)(c1ccccc1)C1CCCCC1 (stereo unspecified) | -2.92% [at 35.3 µM] (inactive)
CC(C)=CCC1C(=O)N(c2ccccc2)N(c2ccccc2)C1=O | -27.4% [at 35.3 µM] (inactive)
CCn1cc(C(=O)O)c(=O)c2cc(F)c(N3CCNCC3)cc21 | -0.118% [at 35.3 µM] (inactive)
O=C1Cc2ccccc2N1c1c(Cl)cccc1Cl | -4.9% (inactive)
O=C1c2ccccc2C(=O)C1c1nc2ccccc2c(Br)c1O | -9.47% (inactive)
COc1ccccc1N1CCN(CC(O)COc2cccc3ccccc23)CC1 (stereo unspecified) | -19.8% [at 35.3 µM] (inactive)
COc1ccccc1Oc1c(NS(=O)(=O)c2ccc(C(C)(C)C)cc2)nc(-c2ncccn2)nc1OCCO | -0.693% [at 35.3 µM] (inactive)
C[C@@H](O)[C@H]1C(=O)N2C(C(=O)O)=C([C@H]3CCCO3)S[C@H]12 | 10.9% [at 35.3 µM] (inactive)
CCC(=O)OC | -2.92% (inactive)
CCCCCCCCCI | -0.474% (inactive)
C[C@@]12CCC[C@H]1[C@@H]1CC[C@H]3C[C@@H](O)CC[C@]3(C)[C@H]1CC2 | 15.6% [at 35.3 µM] (inactive)
Clc1ccc(Nc2nnc(Cc3ccncc3)c3ccccc23)cc1 | -29.8% [at 35.3 µM] (inactive)
O=[N+]([O-])c1ccc(O/N=C/c2cc(Br)c(O)c(Br)c2)c([N+](=O)[O-])c1 | -17.4% (inactive)
CCOC(=O)c1ccc(I)cc1 | -0.14% (inactive)
COC(=O)[C@H]1[C@H]2C[C@@H]3c4[nH]c5cc(OC)ccc5c4CCN3C[C@H]2C[C@@H](OC(=O)/C=C/c2ccc(O)c(OC)c2)[C@@H]1OC | -0.64% [at 35.3 µM] (inactive)
CC[C@]1(O)C[C@H]2CN(CCc3c([nH]c4ccccc34)[C@@](C(=O)OC)(c3cc4c(cc3OC)N(C=O)[C@H]3[C@@](O)(C(=O)OC)[C@H](OC(C)=O)[C@]5(CC)C=CCN6CC[C@]43[C@@H]65)C2)C1 | -8.04% [at 35.3 µM] (inactive)
